Test results from article PMC4336329 (PLoS ONE, 2015).
About 14,000 (4.5%) of roughly 310,000 compounds showed an effect of 50% or more. Effects have a minus sign here. What follows is part of a selection rich in strong results, with near analogues and random picks from the rest.

What follows are molecules tested against human ether-à-go-go-related gene (hERG) potassium channel (human, UniProt Q12809) (assay: primary screen, population patch clamp on CHO cells stably expressing hERG; higher = less effect of the substance).
human ether-à-go-go-related gene (hERG) potassium channel, sequence (Q12809 whole entry, looked up): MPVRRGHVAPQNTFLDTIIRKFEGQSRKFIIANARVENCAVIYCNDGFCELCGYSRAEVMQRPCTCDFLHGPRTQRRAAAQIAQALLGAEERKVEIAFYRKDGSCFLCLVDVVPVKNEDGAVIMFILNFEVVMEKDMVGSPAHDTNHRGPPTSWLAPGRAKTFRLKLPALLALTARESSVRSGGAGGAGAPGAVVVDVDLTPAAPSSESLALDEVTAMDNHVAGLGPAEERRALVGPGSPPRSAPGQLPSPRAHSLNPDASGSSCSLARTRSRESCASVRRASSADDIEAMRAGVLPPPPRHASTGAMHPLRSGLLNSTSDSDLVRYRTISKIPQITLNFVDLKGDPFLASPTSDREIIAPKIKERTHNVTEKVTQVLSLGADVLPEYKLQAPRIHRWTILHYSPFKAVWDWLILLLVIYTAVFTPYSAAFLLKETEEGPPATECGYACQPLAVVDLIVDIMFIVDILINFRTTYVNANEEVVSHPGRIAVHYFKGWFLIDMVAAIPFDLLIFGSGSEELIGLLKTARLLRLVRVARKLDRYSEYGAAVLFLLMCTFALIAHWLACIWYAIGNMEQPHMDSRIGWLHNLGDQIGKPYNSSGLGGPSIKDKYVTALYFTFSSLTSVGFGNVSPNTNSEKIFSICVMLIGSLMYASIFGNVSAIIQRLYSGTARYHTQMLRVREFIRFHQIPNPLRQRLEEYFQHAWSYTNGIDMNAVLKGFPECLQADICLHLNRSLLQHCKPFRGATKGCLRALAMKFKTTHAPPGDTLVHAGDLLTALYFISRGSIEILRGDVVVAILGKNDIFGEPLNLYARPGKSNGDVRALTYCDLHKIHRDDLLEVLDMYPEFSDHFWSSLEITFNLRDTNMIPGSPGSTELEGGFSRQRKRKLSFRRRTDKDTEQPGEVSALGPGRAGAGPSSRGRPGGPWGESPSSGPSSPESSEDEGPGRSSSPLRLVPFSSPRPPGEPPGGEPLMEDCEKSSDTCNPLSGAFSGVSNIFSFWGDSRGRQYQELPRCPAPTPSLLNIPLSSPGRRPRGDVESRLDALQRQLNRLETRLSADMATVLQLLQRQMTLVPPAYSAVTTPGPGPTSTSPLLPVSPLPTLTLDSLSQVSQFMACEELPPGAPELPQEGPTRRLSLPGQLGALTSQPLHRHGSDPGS
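Also: peak tail current of the secondary pulse compared with the same well before compound.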

Compound	hERG current change (%, negative = inhibition) at 10uM [%]
C=CCN=C1N[C@@H](c2ccccc2)C(C(=O)OC)=C(C)N1CCOC	-13
CCC(C)CCN1CCN=C1Nc1ccccc1 (stereo not drawn)	-1.89
CC(C)Cn1c(CN2C(=O)c3ccccc3C2=O)nc2ccccc2c1=O	16.7
CCN(CC)S(=O)(=O)c1cc(NC(=O)COc2ccc(C#N)cc2OC)ccc1C	-38.1
CCCCNC(=S)NNC(=O)c1ccc2c(c1)OCO2	5.46
CCOc1cc(/C=N/NC(N)=O)cc(Br)c1OCC(=O)Nc1ccccc1C	-65.7
CC(C)C(NC(=O)C1CCCCC1)C(=O)Nc1ccncc1 (stereo not drawn)	9.18
COc1ccc(CNC(=O)C2=CC(c3ccc(OC)c(OC)c3)=NS(=O)(=O)N2C)cc1	-21.8
O=C(c1n[nH]c(=O)c2ccccc12)N1CCN(Cc2ccc3c(c2)OCO3)CC1	2.15
CC(C)C(NC(=O)CCNC(=O)c1ccccc1Cl)c1nc2ccccc2[nH]1 (stereo not drawn)	-9.36
O=C(Nc1ccc(C(=O)O)cc1)/C(=C/c1ccc2c(c1)OCO2)NC(=O)c1cccc(Br)c1	7.25
CC(C)C(c1nnnn1Cc1cccs1)N1CCN(c2ccccc2)CC1 (stereo not drawn)	20
CN(NC(=O)C(C)(C)C)c1nc(-c2ccccc2)nnc1C(F)(F)F	-4.05
Cc1cc(C(=O)Nc2sc(C)c(C)c2C#N)c(C)o1	20.6
CCOC(=O)c1c(C)[nH]c(C(=O)CSc2ccccc2)c1C	3.05
CSc1ccc(CN(C)CC(=O)NCc2ccccc2)cc1	-52.5
CC(NC(=O)C1CCC(CNC(=O)[C@@H]2Cc3ccccc3CN2)CC1)c1ccccc1 (stereo partly drawn)	-4.23
Clc1ccc(Cn2ncc3c(N4CCCCC4)ncnc32)cc1	-14.4
O=C(CN1CCN(C(=O)C2CCCO2)CC1)Nc1ccc(F)cc1 (stereo not drawn)	-66.1
COc1cccc(N2CCN(C(=O)Nc3ccc4c(c3)NC(=O)CO4)CC2)c1	-75.8
C=CCn1c(NCCc2ccccc2)nc2c1c(=O)n(C)c(=O)n2C	-1.17
CCC(=O)NNc1ncnc2ccccc12	9.38
O=C(O)C(Nc1nc(C(F)(F)F)nc2ccccc12)c1ccccc1 (stereo not drawn)	26.2
CCCCC(CC)C(=O)Nc1cc(C(=O)NCCC)ccc1N1CCC2(CC1)CC(c1ccccc1)=NO2 (stereo not drawn)	-64.6

Compound	hERG current change (%, negative = inhibition) at 10uM [%]
CCNC(=O)c1ccccc1NC(=O)c1cccc(S(=O)(=O)N2CCC(C)CC2)c1	-55.4
COc1cc(OC)c(NS(=O)(=O)c2cc(C(=O)OC(C)C(=O)NC3CC3)c(Cl)cc2Cl)cc1Cl (stereo not drawn)	-37
CC(=O)c1ccc(-n2nncc2C)cc1	19.8
COc1ccc(NC(=O)CS(=O)(=O)c2cn(CC(=O)N(C(C)C)C(C)C)c3ccccc23)c(OC)c1	-19.3
CCOc1ccc(OCc2cccc(C(=O)O)c2)cc1	8.48
COc1ccc(C)cc1Nc1n[n+](-c2ccccc2)c(-c2ccc(N(C)C)cc2)s1.[Cl-]	-49.3
Cc1[nH]c2ccccc2c1/C=N\NC(=O)c1ccco1	11.1
CCNC(=O)CC1C(=O)N(c2cccc(OC)c2)C(=O)N1CCOC (stereo not drawn)	8.39
O=C(c1ccc(Cl)cc1)N1CCCOC1	15.2
COC(=O)c1scc(C)c1NC(=O)CC1NCCNC1=O (stereo not drawn)	11.9
CC(C)N1CCN(Cc2cccc3nonc23)CC1CCO (stereo not drawn)	1.05
CCN1CCN(c2ccc(S(=O)(=O)N3CCCCC3)cc2NC(=O)c2ccc(F)cc2)CC1	-56.5
O=C(OCn1ncc(Cl)c(Cl)c1=O)c1ccc(F)cc1	-3.74
CCn1cc(C(=O)NC(C)C)c(=O)c2cc(F)c(N3CCN(C(=O)c4ccco4)CC3)cc21	-34.6
COc1ccccc1NNC(=O)C(O)(c1ccccc1OC)c1ccccc1OC	20.2
Cc1ccc(-c2cc(-c3ccccc3)cc(-c3ccccc3)[n+]2-c2ccccc2C(=O)O)cc1.[O-][Cl+3]([O-])([O-])[O-]	-21.5
O=C(Nc1ccc(Br)cc1)c1cccc(OC(=S)N2CCOCC2)c1	17
CSCC(C)N1CCC(n2nccc2NC(=O)CCCc2ccccc2)CC1 (stereo not drawn)	-47.5
CSc1cccc(N2CC(C(=O)NCCC3=CCCCC3)CC2=O)c1 (stereo not drawn)	14.1
COc1cccc(C(=O)NNS(=O)(=O)c2ccc(F)cc2)c1	9.31
COc1cc(C(=O)Nc2ccc(-c3nnc(-c4ccco4)o3)cc2)cc(OC)c1OC	-3.23
O=C(NCCC1=CCCCC1)C1CCN(Cc2cnn(-c3ccccc3)c2-n2cccc2)CC1	-51.8
COc1ccc(NC(=O)CN(C)S(=O)(=O)c2ccc3c(c2)n(C)c(=O)c(=O)n3C)cc1	14
CC(C)CCN1CCN(Cc2nc3ccccc3s2)CC1CCO (stereo not drawn)	-41.4

Compound	hERG current change (%, negative = inhibition) at 10uM [%]
CCc1cccc(NS(=O)(=O)c2c(C)nc3scc(C)n3c2=O)c1	9.84
CN1CCN(c2ccccc2NC(=O)c2ccc(Br)o2)CC1	-67.9
COc1ccc(OC)c(C2C(C(=O)c3cc4ccccc4o3)=C(O)C(=O)N2c2cc(C)on2)c1 (stereo not drawn)	2.7
Cc1nc(N2CCN(S(=O)(=O)c3ccc(F)cc3)CC2)c2c(C)c(C)sc2n1	-6.58
COC(CNC(=O)CC1C(=O)N(Cc2ccccc2)C(C)c2nc3ccccc3n21)OC (stereo not drawn)	9.2
CC(C)Cc1nnc(NC(=O)CCC(=O)N2CCN(c3ccc([N+](=O)[O-])cc3)CC2)s1	-72.3
CCOC(=O)N1CCN(C(=O)CSc2nc(-c3cccc(C)c3)ns2)CC1	-38.8
CCCCC(=O)NC(=S)Nc1cc(C(=O)O)ccc1Cl	11.2
C[C@@H]1CC=C[C@H]2[C@H]1C(=O)N(Cc1ccccc1)[C@H]2c1ccc(/C=C/c2ccccc2)cc1F	4.34
O=C1C=C(c2ccc3c(c2)OCO3)C[C@@H](c2ccc3c(c2)OCO3)C1	10.9
CCOC(=O)c1c(NC(=S)Nc2ccccc2)sc2c1CCCCC2	17.3
Cc1c(C(=O)N2CCN(c3ccccn3)CC2)sc2ncnc(N3CCOCC3)c12	-59
COc1ccccc1CN1C[C@@H]2C[C@@H](c3ccccc3C)N3CCC[C@@]23C1=O	17.4
COc1ccc(C(=S)N2CCOCC2)cc1OC(=O)c1ccc([N+](=O)[O-])cc1[N+](=O)[O-]	-52
Cc1ccc(C(C)C)cc1OCC(=O)NNC(=O)Nc1ccccc1	28.3
COC(=O)C(C)N(C#N)c1nc(C)cc(C)n1 (stereo not drawn)	8.78
Cc1c(C(=O)OCC(=O)N(C)Cc2ccccc2)oc2ccccc12	-29.4
CCOC(=O)N1CCN(c2c(NCCCOC(C)C)c(=O)c2=O)CC1	-19.7
COc1ccc2[nH]c(C)c(C(=O)CN3CCN(C/C=C/c4ccccc4)CC3)c2c1	-25.8
COc1ccc(NC(=S)N(CCCN2CCOCC2)C(C)c2cc3ccccc3o2)cc1 (stereo not drawn)	-78.4
COc1ccccc1C(=O)NCC(=O)N=Nc1c(O)n(C(C)C)c2ccccc12	-7.32
O=C(CN(c1ccc([N+](=O)[O-])cc1)S(=O)(=O)c1ccccc1)N1CCCCC1	-61.9
Cc1ccccc1NC(=O)c1c(C)[nH]c(=S)c(C#N)c1-c1ccc(Cl)cc1	21.1
Cc1c(O)ccc2c(CN(C)Cc3ccccc3)cc(=O)oc12	10.2

Compound	hERG current change (%, negative = inhibition) at 10uM [%]
COc1ccc(S(=O)(=O)N2CCC3(CC2)CC(=O)c2ccccc2O3)cc1	-24.8
N=c1c(C(=O)NCc2ccco2)cc2c(=O)n3ccccc3nc2n1Cc1ccccc1	-79.3
COc1ccc(S(=O)(=O)NCC(=O)N(CC(=O)NCc2ccco2)Cc2ccccc2)cc1	-10.6
Cl.N=c1sccn1CC(=O)Nc1ccccc1-c1ccccc1	-2.05
COCC(=O)NCCNc1nc2ccc(C)cc2cc1C	-24.9
Cn1c2ccccc2c2nnc(N/N=C/c3ccc(O)cc3)nc21	-0.978
O=C(NC1CCCCC1)c1cc2ccccc2cc1O	-12.7
N#Cc1c(-c2ccccc2)c(-c2ccccc2)n(Cc2ccco2)c1NC(=O)c1cccs1	12.6
CC(=O)c1c(C)nn(CC(=O)NC2CCCN(Cc3ccc(CC(C)C)cc3)C2)c1C (stereo not drawn)	-73.4
COC(=O)c1c(C(=O)OC)c2cc(C)ccn2c1Cl	-24.9
Nc1c2c(nc3ccccc13)CSCC2	-57.3
CC(OC(=O)C1CCN(S(=O)(=O)c2ccc(Cl)cc2)CC1)C(=O)N1CCc2ccccc21 (stereo not drawn)	-16.4
N#C/C(=C\c1c(N2CCN(c3ccccc3)CC2)nc2ccccn2c1=O)S(=O)(=O)c1ccccc1	2.28
CCOc1ccc(S(=O)(=O)N2CCOCC2)cc1NC(=O)CN1C(=O)NC(C)(c2ccccc2)C1=O (stereo not drawn)	-52.6
O=C(N/N=C/c1ccc(OC(=O)c2cccc(F)c2)cc1)c1cccnc1	-69.6
O=C(NCCCN1CCOCC1)C1Nc2ccc(OC(F)(F)F)cc2C2C=CCC12 (stereo not drawn)	-18.9
Cn1c(O)c(/C=C2\C=NN=C2c2ccccc2)sc1=S	0.793
O=C(c1ccc(S(=O)(=O)NCc2ccco2)cc1)N1CCN(Cc2ccccc2)CC1	2.86
Clc1cccc(CN2CCC(Cc3ccccc3)CC2)c1	-27.9
O=C(CN1CCN(C(=O)C2CCCO2)CC1)Nc1ccc(Cl)cc1 (stereo not drawn)	-40.9
COc1ccc(C2c3c(ccc4ccccc34)Oc3ncn4nc(-c5ccco5)nc4c32)cc1OC (stereo not drawn)	-13.4
